In the library only some 7.5% were active in any assay of this set; here they are far more common.
ELG1 genotox: qHTS screen for small molecules that induce genotoxicity in human embryonic kidney (HEK293T) cells expressing luciferase-tagged ELG1; HEK293T ELG1-luciferase reporter, luminescence, 16 h; 1.3% of 330,000 active; Potency, µM (top dose mostly 46 µM), most hits filed as activators; also: nearly all actives have a fitted effect of over 60% in size
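Genotoxicity was scored as increased ELG1-luciferase reporter signal, measured by ONE-Glo luminescence (30 min, room temperature). Compound or vehicle exposure of the HEK293T reporter cells lasted 16 hr at 37°C.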
Rab9 promoter act: qHTS Assay for Rab9 Promoter Activators | Potency, µM (series often up to 9.22 µM), actives largely listed as activators | 2.8% of 320,000 active | Huh7 Rab9 promoter-luciferase reporter, luminescence, 24 h; also: nearly all actives have a fitted effect of over 60% in size
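Rab9 promoter-driven luciferase in stably transfected Huh7 cells; 1500 cells/well rested 2 h, exposed to compound in DMSO for 24 h at 37 °C, 5% CO2. Luminescence read 10 min after adding luciferase reagent at ambient temperature.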
KinaseGlo FLuc: Counterscreen for Luciferase (Kinase-Glo TM) Inhibition | Potency, µM (titrated, usually from 38.3 µM), most hits filed as inhibitors | Kinase-Glo luciferase, ATP luminescence, 8 min | Luciferin 4-monooxygenase (Photuris pensylvanica), Q27757 | 0.28% of 200,000 active; also: nearly all actives have a fitted effect of over 60% in size
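Recombinant Kinase-Glo luciferase, 10 uM ATP (linear range), luciferin; imidazole pH 7.2 / KCl / MgCl2 / Tween / BSA buffer; 8 min RT; luminescence.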
NPC1 promoter act: qHTS Assay for NPC1 Promoter Activators. Potency, µM (doses to about 9.22 µM), hits mostly activators. Huh7 NPC1 promoter luciferase reporter, 24 h. 2.4% of 320,000 active. AID 485313, 2010; also: nearly all actives have a fitted effect of over 60% in size
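Quantitative HTS used a cell-based reporter: Huh7 cells stably bearing the NPC1 promoter upstream of luciferase were treated with compounds for 24 h, and promoter activation was read as luminescence.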
SMN2 splice enh: qHTS Assay for Enhancers of SMN2 Splice Variant Expression; HEK293 SMN2-luciferase splicing reporter, luminescence, 30-36 h; Potency, µM (highest dose often 46.1 µM), hits mostly activators; 2.8% of 210,000 active; AID 1458, 2008; also: nearly all actives have a fitted effect of over 55% in size
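HEK293 cells carry an SMN2 minigene-luciferase reporter in which exon 7 inclusion puts luciferase in frame. Cells were seeded at 2000 cells/well, attached for 10-12 hours, then exposed to compounds for 30-36 hours at 37C before ONE-Glo luminescence.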
FLuc modulator: qHTS profiling assay for firefly luciferase inhibitor/activator using purifed enzyme and Km concentrations of substrates (counterscreen for miR-21 project) | Luciferin 4-monooxygenase (Photinus pyralis), P08659 | purified FLuc, Km substrates, luminescence inhibition | Potency, µM (doses to about 57.5 µM), hits mostly inhibitors | 6.9% of 360,000 active; also: nearly all actives have a fitted effect of over 55% in size
Target sequence (P08659 whole entry, looked up): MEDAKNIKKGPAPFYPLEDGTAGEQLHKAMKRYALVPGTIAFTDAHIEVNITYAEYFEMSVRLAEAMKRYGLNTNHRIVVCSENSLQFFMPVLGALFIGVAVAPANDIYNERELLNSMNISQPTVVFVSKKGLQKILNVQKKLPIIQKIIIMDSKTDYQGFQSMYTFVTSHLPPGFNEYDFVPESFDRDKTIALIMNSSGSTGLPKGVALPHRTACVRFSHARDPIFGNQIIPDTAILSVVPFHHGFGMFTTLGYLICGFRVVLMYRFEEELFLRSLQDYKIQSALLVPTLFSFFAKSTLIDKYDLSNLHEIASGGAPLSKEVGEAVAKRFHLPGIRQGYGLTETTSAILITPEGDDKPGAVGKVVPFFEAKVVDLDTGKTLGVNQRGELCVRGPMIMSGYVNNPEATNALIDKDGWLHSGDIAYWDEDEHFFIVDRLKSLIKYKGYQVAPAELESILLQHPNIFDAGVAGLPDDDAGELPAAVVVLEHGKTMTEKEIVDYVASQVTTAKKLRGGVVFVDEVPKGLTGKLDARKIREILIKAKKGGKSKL
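Purified P. pyralis luciferase (10nM final) with 10uM D-luciferin and 10uM ATP (Km levels) in 50mM Tris acetate pH 7.5, 10mM Mg acetate, 0.01% Tween-20, 0.05% BSA; qHTS 6-point titration, ~60 µM downward; luminescence read.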
Hits are given with their value. Calls follow the shape of the dose curve; as a rule, active = well fitted curve in the direction sought with a large enough effect; inconclusive = small, poorly fitted or top-dose-only effect, or another doubt; inactive = no such curve, though single readings can be large; an effect the other way counts as inactive or inconclusive.

O=c1[nH]c(/C=C/c2ccc(Br)cc2)nc2ccccc12 was read as ELG1 genotox inconclusive, Rab9 promoter act 0.398µM, NPC1 promoter act 0.316µM and FLuc modulator 0.169µM.
`Cc1ccnc(NC(=O)C(C)n2cc([N+](=O)[O-])cn2)c1` (stereo unspecified) gave ELG1 genotox inactive, Rab9 promoter act inactive, KinaseGlo FLuc inactive, NPC1 promoter act inactive, SMN2 splice enh inactive and FLuc modulator inactive.
For Cc1ccc(N=Cc2nc(-c3ccc(C)cc3)oc2O)cc1 the results were ELG1 genotox inactive, Rab9 promoter act inactive, KinaseGlo FLuc inactive, NPC1 promoter act inactive and FLuc modulator inactive.
Cc1ccc(/C=N/NC(=O)c2cc(C)oc2C)cc1 was read as ELG1 genotox inconclusive, Rab9 promoter act inactive, NPC1 promoter act inactive and FLuc modulator 4.3µM.
CN1CCN(c2ccc(NC(=O)c3cccs3)cc2)CC1 was read as ELG1 genotox inconclusive, Rab9 promoter act 0.56µM, KinaseGlo FLuc inactive, NPC1 promoter act 3.2µM, SMN2 splice enh 11µM and FLuc modulator 12µM.
CC(C)NS(=O)(=O)c1ccc2nc(NC(=O)c3cncc(Br)c3)sc2c1 was read as FLuc modulator 19µM.
For COc1ccccc1CNC(=O)Cn1c(-c2ccc(F)cc2)cc(C(C)=O)c1C the results were FLuc modulator inactive.
Screening CC(=O)c1ccc(Nc2nc3ccccc3nc2NS(=O)(=O)c2cccs2)cc1 returned ELG1 genotox inactive, Rab9 promoter act inactive, NPC1 promoter act inactive and FLuc modulator 19µM.
`Cc1ccc(C)c(-c2nnc(NC(=O)c3ccco3)o2)c1` gave ELG1 genotox inactive, Rab9 promoter act inactive, NPC1 promoter act inactive and FLuc modulator 15µM.
COc1ccc(/C=N/NC(=O)CCc2ccccc2)cc1O was read as ELG1 genotox inactive, Rab9 promoter act inactive, KinaseGlo FLuc inactive, NPC1 promoter act inactive, SMN2 splice enh inactive and FLuc modulator inactive.
For Cc1ccc(C(O)(C(=O)NNc2ccc3ccccc3n2)c2ccc(C)cc2)cc1 the results were ELG1 genotox inactive, Rab9 promoter act inactive, KinaseGlo FLuc inactive, NPC1 promoter act inactive, SMN2 splice enh inactive and FLuc modulator inactive.
Screening O=C(Nc1ccccc1Br)c1ccc2nccnc2c1 returned ELG1 genotox inactive, Rab9 promoter act 2µM, NPC1 promoter act 3.16µM and FLuc modulator 6.75µM.
`CCOc1ccccc1/C=N/Nc1ccccc1[N+](=O)[O-]` gave ELG1 genotox inactive, Rab9 promoter act 3.5µM, NPC1 promoter act inconclusive and FLuc modulator inconclusive.
For Cc1ccc(C(=O)N/N=C/c2cccc(OC(=O)/C=C/c3ccco3)c2)cn1 the results were ELG1 genotox inactive, Rab9 promoter act inactive, KinaseGlo FLuc inactive, NPC1 promoter act inactive and FLuc modulator 12µM.
For O=C(Nc1ccc(-c2n[nH]c(=S)o2)cc1)c1ccccc1 the results were ELG1 genotox inactive, Rab9 promoter act inactive, NPC1 promoter act inactive and FLuc modulator 8.49µM.
For O=C(Nc1cccc(OCC(=O)N2CCOCC2)c1)c1ccc(C(F)(F)F)cc1 the results were ELG1 genotox inactive, Rab9 promoter act inactive, NPC1 promoter act inactive and FLuc modulator 15µM.
`COc1ccc(-c2nc3ccccc3c(=O)n2N)cc1` gave ELG1 genotox inactive, Rab9 promoter act inactive, KinaseGlo FLuc inactive, NPC1 promoter act inactive, SMN2 splice enh inactive and FLuc modulator inactive.
`CCCCc1nn2c(=O)cc(COC(=O)C(C)Oc3ccccc3)nc2s1` (stereo unspecified) gave FLuc modulator inactive.
For CC1CCN(c2ncnc3c2cnn3-c2ccccc2)CC1 the results were ELG1 genotox 1.46µM, Rab9 promoter act 0.631µM, KinaseGlo FLuc inactive, NPC1 promoter act 0.891µM, SMN2 splice enh 12.6µM and FLuc modulator 2.13µM.
Screening Cc1cc(C)n(-c2nc3ccccc3nc2Nc2cccc(C(F)(F)F)c2)n1 returned SMN2 splice enh inactive and FLuc modulator inactive.
For O=C(Nc1ccccc1)c1ccc2nc(-c3ccco3)c(-c3ccco3)nc2c1 the results were ELG1 genotox inactive, Rab9 promoter act inactive, KinaseGlo FLuc inactive, NPC1 promoter act inactive, SMN2 splice enh inactive and FLuc modulator inactive.
COc1ccc(C(=O)Nc2ccc3cn[nH]c3c2)c(OC)c1 was read as ELG1 genotox inconclusive, Rab9 promoter act inconclusive, KinaseGlo FLuc inactive, NPC1 promoter act inconclusive, SMN2 splice enh 13µM and FLuc modulator 6µM.
Screening Cc1ccc(C(C)C)c(OCC(=O)NCC2(N(C)C)CCCCC2)c1 returned FLuc modulator inactive.
For CCn1c(SCC(=O)Nc2ccc(N3CCOCC3)cc2)nnc1-c1ccc(OC)cc1 the results were ELG1 genotox inactive, Rab9 promoter act inactive, KinaseGlo FLuc inactive, NPC1 promoter act inactive, SMN2 splice enh inactive and FLuc modulator 15µM.
COCCNC(=S)NNC(=O)c1cc(C2CC2)nc2ccccc12 was read as ELG1 genotox inactive, Rab9 promoter act inactive, NPC1 promoter act inactive and FLuc modulator 12µM.
`CC(=O)Nc1ccc(-c2nc3cc(Cl)ccc3o2)cc1` gave ELG1 genotox 2.1µM, Rab9 promoter act 0.79µM, NPC1 promoter act 0.5µM and FLuc modulator 1.3µM.
For O=C(Nc1scc(-c2ccccc2)c1C(=O)O)c1ccc(F)cc1 the results were ELG1 genotox inactive, Rab9 promoter act inconclusive, NPC1 promoter act inactive and FLuc modulator 12µM.
Screening C/C(CC(=O)Nc1ccccc1-c1ccccc1)=N\NC(=O)COc1ccc(C)cc1Br returned ELG1 genotox 23.1µM, Rab9 promoter act inactive, KinaseGlo FLuc inactive, NPC1 promoter act inactive, SMN2 splice enh inactive and FLuc modulator inactive.
For CCC(C)Sc1oc(-c2ccco2)nc1S(=O)(=O)c1ccc(C)cc1 (stereo unspecified) the results were SMN2 splice enh inactive and FLuc modulator inactive.
Screening Cc1[nH]c2ccccc2c1/C=N/NC(=O)c1cc(-c2cccs2)[nH]n1 returned ELG1 genotox inactive, Rab9 promoter act inactive, KinaseGlo FLuc inactive, NPC1 promoter act inactive, SMN2 splice enh inactive and FLuc modulator 15µM.
